Screens as filed in PubChem BioAssay.
Pf Dd2 inh – Plasmodium falciparum Dd2 growth inhibition; P. falciparum Dd2 growth, SYBR Green, 72 h; Potency, µM (top dose mostly 28.9 µM), inactives show at the top dose activity, negative = inhibition, actives largely listed as inhibitors; AID 1347417; 120,000 compounds, 4.3% hits; active = well fitted inhibition curve with a large enough effect;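 note: plate controls were DMSO vehicle for no effect and reference drug for full effect; nearly all actives have a fitted effect of over 65% in size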
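Infected erythrocytes (Dd2, 0.3% parasitemia, 2.5% hematocrit final) are added to compound in RPMI-1640/Albumax II medium, grown 72 h at 37C in low oxygen, then lysed with saponin/Triton-X containing SYBR Green and read by fluorescence.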
Active calls of the source: *; i = inactive; [ ] = another dose, or the depositor's remark. Only a selection was taken, and hits are over-represented in it overall. Potency is the fitted concentration of half-maximal effect.

SMILES	Pf Dd2 inh
Clc1ccc(CNc2nc3ccccc3c3nc(-c4cccnc4)nn23)cc1	29%
O=C(Cn1ccn2nc3c(c2c1=O)CCCCC3)NCc1ccc(Cl)cc1	27%
CC(=O)N1CCN(C(=O)C[C@@H]2CCNC[C@@H]2Cc2cc(-c3ccccc3)on2)CC1	i
COCCCNC(=O)c1ccc(Cn2c(SCc3ccc(F)cc3)nc3cccnc32)cc1	-22%
CCC(=O)N1CCc2cc(Br)cc(S(=O)(=O)CCC(=O)Nc3cccc(Cl)c3)c21	7.1µM*
COc1cccc(CN2CCOC3(CCN(Cc4ccc(C#N)cc4)CC3)C2=O)c1	-26%[44.1 µM]
N#Cc1cccc(N2CCC3(CC(=O)NC3=O)C2)n1 (stereo unspecified)	14%
Cc1cc(N2CCN(C)CC2)nc2ccc(NC(=O)Nc3cccc(Cl)c3)cc12	1µM*
CN(C)Cc1nnc(C2CCN(C(=O)CCNS(C)(=O)=O)CC2)n1C	20%
CCOCCn1cnc(-c2ccccc2)c1-c1ccccc1OCC(N)=O	-16%
Fc1ccc(-c2nnc3ccc(NCCc4ccccn4)nn23)nc1	i
O=C(NCCc1noc(C2CC2)n1)C1CCCC1	9%
Cc1ccc(-c2noc([C@@H]3Cc4nc[nH]c4CN3Cc3ccccc3)n2)cc1	10µM*
COc1cccc(CN2C(=O)CCCCC2C(=O)NC2CCCCCC2)c1 (stereo unspecified)	8.9µM*
Cc1cc(C(=O)N2CC(F)(F)C[C@H]2c2nnc(C3CC3)o2)c(C)o1	-3%
CC(C)=CCC1(CO)CCCN(Cc2[nH]c3ccc(F)cc3c2C)C1 (stereo unspecified)	2.2µM*
Cc1ccc(CNC(=O)c2ccc(Cn3c(SCc4ccc(F)cc4)nc4cccnc43)cc2)o1	11µM*
Cc1cc(C)c(CNC(=O)c2nc(-c3ccnn3C)cc3c2ccn3C(C)C)c(=O)[nH]1	7.1µM*
COCCn1ccc2c(C3=CCOCC3)nc(-c3cccc4cn[nH]c34)cc21	-11%[44.1 µM]
CCn1nccc1C(=O)N1CC(Oc2ccc(-c3nc(-c4ccccc4)no3)cc2)C1	-18%[5.79 µM]
Cc1noc(C)c1CN[C@@H]1CCC[C@@H](C(=O)N2CCN(C)CC2)CC(=O)N(C)C1	11%[44.1 µM]
CCCNC(=O)NC[C@@H]1C=C(C)[C@H](Cc2nc3ncccc3[nH]2)C[C@H]1C(C)C	i
Cc1nc(N2CCN(C(=O)Cc3ccc(Cl)cc3)CC2)cc(C(F)(F)F)n1	4µM*
Cc1ccc(-n2nc(-c3c(C)nc4scc(CC(=O)NCc5ccccc5)n4c3=O)cc2C)cc1	-3%
COc1ccc(C(=O)N2CCC(N3Cc4cnc(C)n4C3=O)CC2)cc1	10%
SMILES	Pf Dd2 inh
CCc1nc(-c2ccc(OC3CCN(C(=O)c4sc(C)nc4C)C3)cc2)no1 (stereo unspecified)	-11%[5.79 µM]
COc1ccc(F)c(CN2CCCC(O)(CN3CCC(CO)CC3)C2=O)c1 (stereo unspecified)	-19%
COc1ccc(C)cc1NC(=O)Cn1cccc1-c1nc(-c2ccc3c(c2)OCO3)no1	i
COc1ccc(Cc2c(C)nn(-c3nc(C)c(C(=O)Nc4ccc(C)cc4C)s3)c2C)cc1	-13%
N#Cc1cccc(CN2CCc3ncc(C(=O)NCCOc4ccccc4)n3CC2)c1	-1%[44.1 µM]
CCc1ccccc1NC(=O)Cn1c(-c2ccc(F)cc2)nc(C)cc1=O	-1%
Cc1ccc(S(=O)(=O)N(C)Cc2cccc(C(F)(F)F)c2)cc1	-21%
COCCn1c(C)cnc1CCNC(=O)NCc1ccc(C)cc1	i
O=C(O)C1(CCc2ccccc2)CCCN(c2ncnc3nc[nH]c23)C1 (stereo unspecified)	-12%
O=C1NC(=NC2CCCCC2)C2(CCN(CC3CC3)CC2)N1c1cc(F)cc(F)c1	-25%
COCCNC(=O)CC[C@]12CC[C@](C)(O)C[C@H]1C(C)(C)C[C@@H]2NC(=O)Cc1cccs1	-6%
CC(C)(C)C(=O)N1CC[C@H]2CC(=O)N(Cc3cccnc3)CC[C@H]2C1	6%[44.1 µM]
O=[S+]([O-])(c1ccccc1)N1CC2(COCCN(Cc3ccncc3)C2)C1	22%[44.1 µM]
Cc1ccc(C)c(C(=O)N2CC(C(=O)N(C)C)C3(CCOCC3)C2)c1 (stereo unspecified)	3%
c1coc(-c2nnc([C@H]3CCN(C4CCOCC4)C3)o2)c1	i
C=CCN(Cc1ccccc1OC)C(=O)c1cnn(CCC)c1C	-11%
CCOc1ccc(C(=O)Nc2ccc3c(c2)OCCO3)cc1Br	12%
Cc1nc(CN2C[C@H](C(=O)N3CCN(CCO)CC3)C[C@@H]2c2ccc(F)cc2)cs1	-8%[44.1 µM]
COc1ccc(CN2CCN(C3CCN(c4ccccc4)CC3)CC2CCO)cc1C (stereo unspecified)	11µM*
COc1ccc(C(=O)N2CCC3(CC2)COc2ccccc2C(=O)N3)cc1	2.2µM*
Cc1ccc2c(c1)-c1cc(C)nn1C(c1cc(Br)ccc1O)N2 (stereo unspecified)	13µM*
Cc1ccsc1C(=O)N1CCC(c2n[nH]c(=O)n2Cc2ccc(F)cc2)CC1	-6%
O=C(CN1CCCc2nc(C3CC3)ncc2C1=O)NCCCn1cccn1	2%
COCCCNC(=O)[C@@H]1Cc2cn(Cc3nccn3C)c3cccc(c23)[C@H](CC(C)C)N1	-4%[44.1 µM]
CC1(c2cccnc2)N(Cc2ccccc2)C(=O)OC12CCN(C(=O)C1CCC1)CC2 (stereo unspecified)	-17%[44.1 µM]
SMILES	Pf Dd2 inh
Cc1ccc(C(=O)NC2CCN(c3cc(-c4cccs4)[nH]n3)CC2)cc1F	11µM*
COCC(=O)Nc1ccc(-c2noc([C@@H]3CCCN3Cc3cccnc3)n2)cn1	8.9µM*
CCc1ccc2c(c1)c(=O)c(S(=O)(=O)c1ccc(Cl)cc1)cn2CC	-22%
COc1ccc(NC(=O)c2cc(C3CC3)nc3c2c(C)nn3-c2ccccc2)cc1	6%
CC(=O)N[C@H]1C[C@@H](Cc2cc(CN(C)c3ccccc3)on2)C1(C)C	i
Cn1nccc1C(=O)N1CCCCCCNC(=O)[C@@H]2C[C@@H](c3nc(-c4cccnc4)no3)C[C@@H]21	-24%
COCCNC(=O)[C@@H]1C[C@@H](O)CN1C1CCN(C(=O)c2ccccc2OC)CC1	18%
O=C(N[C@@H]1CN(C(=O)COc2ccc(F)cc2)CC[C@@H]1CO)C1CC1	16%
CCCN(CC1CCOC1)S(=O)(=O)c1cccc(Cl)c1 (stereo unspecified)	41%[5.79 µM]
O=C1N2CCCC2CN1C1CCN(Cc2ccc(C(F)(F)F)cc2)CC1 (stereo unspecified)	-20%
c1ccc(CCc2noc(CN3CCCCC3CCn3cccn3)n2)cc1 (stereo unspecified)	i
COc1ccc(-c2[nH]nc3ncc(-c4ccc(C)cc4)nc23)cc1F	13µM*
O=C(C1CCCC1)N1CC2(CCN(CC3CCCCC3)C2)Cc2ccccc21 (stereo unspecified)	11µM*
O=[S+]([O-])(Nc1cccnc1)c1ccc2c(c1)OCCN(Cc1ccncc1F)C2	i
